Among all 48,000 compounds or so, about 13,000 (27%) showed an effect of 50% or more. Some of the results follow.
These molecules were tested on Wolbachia pipientis (assay: Anti-Wolbachia Cell-Based Screen). Conditions: 5 µM.
Format: functional
Parameters: scale not given: in the data most compounds retested in dose-response had high values

SMILES | Percent Effect
O=C(Nc1ccc(S(=O)(=O)Nc2c(F)cccc2F)cc1)N1CCCC1 | -7.034%
O=C(CO)N1CCC(CCc2ccnc(Nc3cnccn3)c2)CC1 | 125.8%
Cc1nc(CN2Cc3nccn3CC(CN3CCCC3)C2)cs1.O=C(O)C(F)(F)F.O=C(O)C(F)(F)F (stereo not given) | -3.569%
COC(=O)CCNC(=O)C1CC(=O)N(C2CCCC2)C1 (stereo not given) | -11.01%
COc1ccc(CCC(=O)NCCC2CCCO2)cc1Br (stereo not given) | 4.709%
CCS(=O)(=O)NCC(=O)N(C1CC1)C1Cc2ccccc2C1 | 0.1274%
O=C(c1ccccc1F)N1CCN(c2ccc(-n3cccc3)nn2)CC1 | -6.21%
NC(=O)C(Cc1ccccc1)NS(=O)(=O)Cc1ccccc1F (stereo not given) | -4.164%
Cc1ccccc1CC(C)(C)NC(=O)CCOc1cccc(C(N)=O)c1 | -6.35%
Cc1nc(C)c(C(=O)N2Cc3ccccc3OCC2CN(C)C)o1.Cl.Cl (stereo not given) | 85.27%
Cc1cc(CN(C)C(=O)NC2CCCC2)no1 | -3.677%
CN(C)C(=O)c1cc2c(nc1NCC1CC1)CCNCC2 | 103.6%
O=C(NC1CC(=O)N(C2Cc3ccccc3C2)C1)c1ccsc1 (stereo not given) | -4.544%
O=C(c1ncoc1C1CCCO1)N1CCCC2(CCCCC2)C1 (stereo not given) | -7.896%
CCc1nnc(CN(C)c2nccc(N3CCCC(O)C3)n2)o1 (stereo not given) | 80.06%
CCc1cc(C(C)Nc2nc(-c3cccnc3)nc3c2CNC3)on1 (stereo not given) | -7.07%
CN(C)C(=O)N1CCOCC2(CCN(c3ccccn3)C2)C1.O=C(O)C(F)(F)F (stereo not given) | -12.67%
NCC1CCCN(c2nc(-c3ccccc3)nc3c2CCNCC3)C1 (stereo not given) | -16.76%
Cc1cc(C(=O)N(C)CCCn2cccn2)nc(N)n1 | 99.09%
CCc1ccccc1OC1CN(C(=O)c2sccc2N)C1 | 9.804%
O=S(=O)(C1CC1)N1CCC2(CCCN(c3ncc(F)cn3)C2)C1 (stereo not given) | -1.558%
CCc1nc(CNC(C)c2cccc(N3CCCC3=O)c2)cs1.Cl (stereo not given) | 4.92%
CC(C(=O)N1CCCC1)S(=O)(=O)Cc1nc(C(C)(C)C)no1 (stereo not given) | 0.9098%
CN1CC(=O)N(c2cccc(F)c2)CC12CCN(CCO)C2.O=C(O)C(F)(F)F.O=C(O)C(F)(F)F (stereo not given) | 1.497%

SMILES | Percent Effect
CC(C)NC(=O)C1c2c(ncn2C(C)C)CCN1Cc1ccccc1.O=C(O)C(F)(F)F (stereo not given) | -4.449%
CC(C)Oc1ccc(NCc2ccc([S+](C)[O-])cc2)c(F)c1 (stereo not given) | 7.808%
COc1ccc2[nH]nc(CN3CCN(Cc4cccc(F)c4)CC3)c2c1 | -9.903%
Cn1c(N)nnc1SCc1c(F)cccc1Br | -12.74%
O=C(c1ncoc1C1CCCO1)N1CC2(CCCC2)c2ccccc21 (stereo not given) | -7.876%
COC(=O)Nc1ccc(CNc2cncc(-n3cccn3)n2)cc1 | 97.69%
CCOCC1c2c(ncn2C(C)C)CCN1C(C)C.O=C(O)C(F)(F)F.O=C(O)C(F)(F)F (stereo not given) | 0.9894%
CNCC(=O)N1CCC(c2ccnc(Nc3ccc(C)cn3)n2)C1.Cl (stereo not given) | -6.427%
CCc1nnc2n1CCN(C(=O)c1ccc3nc(C)c(C)nc3c1)C2 | 6.266%
CCNC(=O)NC(=O)C(C)Nc1ccccc1OCCOC (stereo not given) | 1.487%
O=C(NC1CC1)[C@H]1CN(Cc2ccc3c(c2)OCO3)C[C@H]2OCC[C@@H]12.O=C(O)C(F)(F)F | -14.17%
Cc1cnc(CN(C)C2CCCN(c3cccnn3)C2)cn1 (stereo not given) | 107%
CCC(C)S(=O)(=O)N1CCc2nc(C3CCNCC3)ncc2C1.Cl (stereo not given) | 105.9%
Cc1cc(CNc2cncc(C(=O)N(C)C)n2)c2[nH]c(C)c(C)c2c1 | 5.027%
COC(=O)c1sccc1S(=O)(=O)NCCC(O)c1ccco1 (stereo not given) | -8.026%
CS(=O)(=O)Cc1nc(CNc2ccc(F)c(F)c2)cs1 | 12.98%
CCN1CC2(CCCCN2C(=O)c2ccn(C)n2)CC1=O (stereo not given) | -5.146%
CN1CCN(C(=O)c2ccnc(N3CCOC(C(F)(F)F)C3)c2)CC1 (stereo not given) | 130.4%
O=C(c1ccco1)N1CCc2ncnc(NCc3ccccn3)c2CC1 | -3.443%
Cn1ccc(C(=O)NC2CCC23CCN(C(=O)c2ccnnc2)CC3)c1 (stereo not given) | 9.055%
CC(C)NC(=O)[C@@H]1CN(C(=O)C2CC2)C[C@]12Cc1ccccc1C(=O)N2 | 129.2%
O=C(C1CN(Cc2ccoc2)CC12CCOCC2)N1CCCC1 (stereo not given) | -22.56%
CS(=O)(=O)NCCNc1ncnc2cccc(F)c12 | 8.452%
O=C(Cc1ccc(-n2cccn2)cc1)N1CCCC(n2cccn2)C1 (stereo not given) | 7.23%

SMILES | Percent Effect
O=S1(=O)c2cccnc2OC(Cc2ccccc2)CN1CC1CC1 (stereo not given) | 92.92%
Cc1cnc(C(=O)N2CCC3(CC2)C(=O)NCCN3CC(C)C)cn1 | 4.389%
CS(=O)(=O)NCCC(=O)NC1(c2ccc(F)cc2)CCCC1 | -19.35%
COc1ccc2c(ccn2CCC(=O)Nc2nc[nH]n2)c1 | 112.1%
CN(C)C(C(=O)N1CC(c2ccccn2)C1)c1ccc2c(c1)OCO2 (stereo not given) | -10.36%
CC(C)C1CN(C(=O)c2ccc3nccnc3c2)CCS1 (stereo not given) | -6.684%
CNC(=O)c1cc2c(nc1NCC1CC1)CCN(c1ccncn1)CC2.O=C(O)C(F)(F)F | -1.556%
O=C(CSCCN1CCOCC1)N1CCc2ccccc2C1 | 125%
CCSCCC(C)NC(=O)Nc1cccn(C)c1=O (stereo not given) | -9.489%
Cc1ccc(CN2CC[C@H]3[C@H](CO[C@H]3CN(C)C)C2)o1.O=C(O)C(F)(F)F.O=C(O)C(F)(F)F | -5.785%
CC(C)CN1CCOC[C@H](Oc2ccc(S(C)(=O)=O)cc2)C1 | 2.76%
N#Cc1cn(CC(=O)NC2CC2)c2ccc(Br)cc2c1=O | -2.411%
O=C1CN(Cc2ccc(-c3ccccc3C(=O)O)cc2)CCN1 | 3.495%
O=C(NCC(O)c1ccsc1)Nc1cccs1 (stereo not given) | 136.4%
Cc1nc2[nH]cnc(NCCCN3CCOCC3)c-2n1 | 111.6%
Cn1nccc1C(=O)N1C[C@@H]2CN(S(C)(=O)=O)CCO[C@@H]2C1 | 115.5%
Cc1ccccc1C(=O)Nc1cnn(CC(=O)NC2CCCC2)c1 | -2.578%
CCCc1noc(CN2CCN(c3nccs3)CC2)n1 | 101%
Cn1ncc2c1C(COCC1CC1)N(C(=O)c1ccncn1)CC2.O=C(O)C(F)(F)F (stereo not given) | 6.391%
COc1cc(C)cc(C(C(=O)O)N2CCN(C3CCCC3)CC2)c1OC (stereo not given) | -14.27%
CCS(=O)(=O)Nc1cnn(Cc2cccc(C)c2)c1 | 89.42%
CC(C(=O)NC1CC1)S(=O)(=O)Cc1csc(-c2cccs2)n1 (stereo not given) | -10.04%

— ChEMBL document CHEMBL3988442, “University of Dundee, Small-Polar-MMV Screening Library” (2021)
